# HPGD block: blocks human HPGD enzyme activity; P15428; purified HPGD, NADH fluorescence kinetic, PGE2 substrate; Potency, µM, for inactives: at the top dose activity change, negative = inhibition, usual class: inhibitors; 150,000 tested, 4.3% active; active = well fitted inhibition curve with a large enough effect, not every such curve was filed as active; inconclusive = small, poorly fitted or top-dose-only effect, or another doubt; inactive = no such curve, though single readings can be large or run the other way; also: potency is read from the fitted curve at half-maximal effect
#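 NADH formation kinetics: reaction with 30 uM PGE2 and 1 mM NAD+ (final), 20 nM enzyme, Tris-HCl pH 8 with Tween 20, after 15 min compound preincubation at room temperature. Fluorescence change, last versus first of five reads.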
# IMPase inh: cell-permeable inhibitors of inositol monophosphatase (IMPase); CHO-M1 cells, IP1 accumulation, HTRF TR-FRET ratio; 120,000 tested, under 10 active; AID 901; inhibition (IP1 accumulation), % at 46.1 µM; P97697; active = well fitted curve in the direction sought with a large enough effect in the signal ratio, not every such curve was filed as active; inconclusive = small, poorly fitted or top-dose-only effect, or a change in a side signal; inactive = no such curve, though single readings can be large or run the other way; the % refers to the signal ratio;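 also: cells stimulated with carbachol in lithium chloride buffer; plate controls were DMSO basal wells for no effect and reference inhibitor wells for full effect; higher means more IMPase inhibition seen as more IP1 and lower FRET ratio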
# Target sequence (P97697 whole entry, looked up): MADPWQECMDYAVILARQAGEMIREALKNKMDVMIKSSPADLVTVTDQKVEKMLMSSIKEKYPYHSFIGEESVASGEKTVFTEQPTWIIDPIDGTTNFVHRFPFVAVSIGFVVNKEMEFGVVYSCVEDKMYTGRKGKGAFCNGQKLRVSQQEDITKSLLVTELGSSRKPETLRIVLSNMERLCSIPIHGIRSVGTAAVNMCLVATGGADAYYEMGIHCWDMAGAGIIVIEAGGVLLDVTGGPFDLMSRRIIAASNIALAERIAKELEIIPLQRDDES
#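 Cellular IMPase inhibition is scored as a rise in cytosolic IP1, detected by competitive TR-FRET between d2-labelled IP1 and a europium anti-IP1 antibody. M1-expressing CHO cells were stimulated with carbachol for 30 min at 37C, with lithium (50 mM LiCl) present in the buffer.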
# PNC assembly inh: blocks assembly of the perinucleolar compartment. PC3M PTB-GFP, PNC prevalence imaging, 16 h; hits give low values. activity change (PNC), negative = inhibition, % at 10 µM. 140,000 tested, 3.1% active;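 active = readout at or below -70, meaning at least 70% loss of cells showing the perinucleolar compartment, a nuclear body marking cancer cells; inconclusive = readout between -30 and a set limit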;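 also: plate controls were DMSO wells for no effect and camptothecin positive control wells for full effect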
#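 PC3M cells stably expressing PTB-GFP, 750–1000 cells/well, treated 16 h at 37 °C with compound (23 nl of library stock), in duplicate. After paraformaldehyde fixation and Hoechst stain, imaged at 20x; PNC prevalence scored by image analysis.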
# ALDH1A1 block: ALDH1A1 (human) enzyme inhibition; 220,000 tested, 7.3% active; P00352; Potency, µM (top dose mostly 75.3 µM), for the others: at the top dose activity, negative = inhibition, usual class: inhibitors; Purified ALDH1A1, NADH fluorescence, propionaldehyde substrate; active = well fitted inhibition curve with a large enough effect, not every such curve was filed as active; inconclusive = small, poorly fitted or top-dose-only effect, or another doubt; inactive = no such curve, though single readings can be large or run the other way;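 also: potency is read from the fitted curve at half-maximal effect; plate controls were no enzyme wells and a reference inhibitor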
# Target sequence (P00352 whole entry, looked up): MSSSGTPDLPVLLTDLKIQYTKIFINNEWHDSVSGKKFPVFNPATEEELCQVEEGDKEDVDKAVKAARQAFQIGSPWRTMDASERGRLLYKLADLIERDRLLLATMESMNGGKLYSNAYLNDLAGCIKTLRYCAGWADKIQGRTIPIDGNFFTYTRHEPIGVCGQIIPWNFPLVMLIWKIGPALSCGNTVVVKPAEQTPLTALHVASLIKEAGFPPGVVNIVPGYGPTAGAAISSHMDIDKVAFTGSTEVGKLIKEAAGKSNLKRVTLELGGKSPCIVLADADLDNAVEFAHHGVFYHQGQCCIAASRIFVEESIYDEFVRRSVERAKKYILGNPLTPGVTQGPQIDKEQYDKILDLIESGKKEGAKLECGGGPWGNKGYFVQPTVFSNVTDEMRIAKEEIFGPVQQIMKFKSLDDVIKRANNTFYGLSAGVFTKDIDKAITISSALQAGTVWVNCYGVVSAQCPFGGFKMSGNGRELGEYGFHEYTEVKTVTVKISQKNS
# IMPase Li inh: membrane-permeable IMPase blocker, potentiated with lithium | Potency, µM (top dose mostly 59.4 µM), for inactives: at the top dose activity, negative = IMPase inhibition, usual class: inhibitors | AID 1457 | 210,000 tested, 0.35% active | CHO-M1 cells, IP1 TR-FRET (IP-One), carbachol + lithium;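 also: IP1 builds up when IMPase is blocked and the TR-FRET signal falls; potency is read from the fitted curve at half-maximal effect; plate controls were basal vehicle for no effect and high inhibitor control for full effect; nearly all actives have a fitted effect of over 50% in size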
#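 CHO cells stably expressing M1 receptor (2000/well, cultured 16–30 h) treated 30 min at 37C with compound plus low lithium. Cytosolic IP1 by TR-FRET (665/620 ratio and 620 channel) after 10 min lysis; AC50 by Hill fit.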
# ALOX12 inhib: inhibitors of human 12-lipoxygenase (ALOX12); purified 12-hLO, xylenol orange hydroperoxide absorbance; Potency, µM (highest dose often 57.1 µM), for the others: top-dose activity change, negative = inhibition, usual class: inhibitors; 150,000 tested, 0.12% active; AID 1452; also: potency is read from the fitted curve at half-maximal effect; nearly all actives have a fitted effect of over 55% in size
#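 Purified human 12hLO (150 nM final) was preincubated with compounds for 15 min at room temperature in 25 mM Hepes pH 7.0, 0.01% Triton X-100, then reacted with 40 uM arachidonic acid for 30 min. Hydroperoxide was detected with ferrous iron/xylenol orange.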
# The depositor's hits bear a star; ? = inconclusive; . = not tested or not shown; [ ] = another dose, or the depositor's remark. Compounds with a hit are over-represented: about 11% of the library has one in this group of screens. Unless noted, calls follow the shape of the dose curve; as a rule, active = well fitted curve in the direction sought with a large enough effect; inconclusive = small, poorly fitted or top-dose-only effect, or another doubt; inactive = no such curve, though single readings can be large; an effect the other way counts as inactive or inconclusive. Unless noted, % is scaled to controls: 0 for no effect and ±100 for the full control effect.
SMILES,HPGD block,IMPase inh,PNC assembly inh,ALDH1A1 block,IMPase Li inh,ALOX12 inhib
Cc1onc(-c2c(Cl)cccc2Cl)c1C(=O)N[C@H]1C(=O)N2[C@H]1SC(C)(C)[C@H]2C(=O)O,10µM*,-1.0[20.6 µM],.,8.1%[20.9 µM],7.2%,-2.6%[25.6 µM]
Cc1ccc(N=N/C(=C\O)C(=O)c2ccncc2)cc1,-20.8%,4.3,62.4,3.98µM*,23.8%[38.3 µM],-18.8%
CC(=O)NC(Cc1ccccc1C)C(=O)NC1CCN(C(=O)c2cccc(C)c2)CC1 (stereo unspecified),.,.,.,20µM*,-1.1%,.
Cc1nn(-c2ccccc2)c(Cl)c1CN(C(=O)CCl)c1cccc2ccccc12,0.2%,12.2,-16.7,28.2µM*,12.2%,-5.1%
Cc1cccc(NC(=S)NNC(=O)c2csc(C(C)C)c2)c1,-12.4%,18.2,?,12.6µM*,13.3%,?
Cc1ccc2[nH]c(=O)c(CN(Cc3nnnn3Cc3ccccc3)C3CCCC3)cc2c1,-12.2%,-3.3,27.7,20µM*,26.9%[38.3 µM],-12.3%
CN(C)S(=O)(=O)c1ccc(C(=O)Nc2nnc(SCc3cccc4ccccc34)s2)cc1,?,.,-134.0*,?,0.1%,-1.0%
CCCC1=C(C(=O)OCC)C(c2sccc2C)n2ncnc2N1 (stereo unspecified),.,.,.,1.6%,.,.
CN(C)S(=O)(=O)Oc1cccc(C(=O)Nc2ccccc2Cl)c1,-27.7%,-2.4,14.6,?,9.6%[38.3 µM],-13.7%
NCCCc1c(-c2ccccc2)nc(N)[nH]c1=O,-11.2%,.,.,8.8%[13.5 µM],-1.3%,-0.8%[11.4 µM]
CC1(C)Cc2nc3oc4c(N5CCOCC5)ncnc4c3cc2CO1,?,7.8,-109.4*,?,11.5%[38.3 µM],0.7%
C=C(C)C(O)/C=C/C=C/c1ccccc1 (stereo unspecified),.,.,.,-13.4%[13.5 µM],.,.
C=C(C)Cn1c(SCC(=O)c2ccc(Br)cc2)nc2sc3c(c2c1=O)CCCC3,.,1.2,.,.,.,.
O=C(CCN1C(=O)c2ccccc2C1=O)OCN1C(=O)c2ccccc2C1=O,-16.5%,5.3,-4.4,-5.5%,55.0%[38.3 µM],5.7%
COc1cc(-c2c(C#N)c(N)nc3c2CCCC3)cc(OC)c1OC,-19.0%,-8.7,-100.0*,-2.4%,-2.4%,0.8%
O=C(O)/C(=N/NC(=O)c1ccc(Cl)cc1)c1ccccc1,.,.,.,-10.4%,.,.
C/C(=N\Nc1ccc(C(F)(F)F)cn1)c1ccc(S(=O)(=O)NCc2ccco2)cc1,-20.9%,.,14.1,5.9%,12.9%,-0.2%
CN(C)CC(=O)Nc1nc(-c2ccccc2)cs1,-6.2%,-1.7,44.6,-1.5%,18.4%[38.3 µM],0.2%
CN(C)c1ncc2ncc(=O)n(C)c2n1,?,.,.,?,9.3%,-1.8%
COC(=O)N[C@@H](CCc1ccccc1)[C@]1(C(=O)OC)CCCC1=O,-1.1%,.,.,1.5%,8.5%,.
COC(=O)C1=C(C)N(CCc2ccc(OC)cc2)C(=O)C1,-29.6%,13.5,-27.5,10µM*,15.7%[38.3 µM],3.6%
CC(=O)/C=C\c1cn(-c2ncc(C(F)(F)F)cc2Cl)c2ccccc12,31.6µM*,5.4[1.84 µM],-124.4*,-6.7%,5.0%[38.3 µM],-5.4%
CCN=c1scc(C)n1/N=C/c1ccc(O)c(O)c1O,7.08µM*,?,120.8,10µM*,52.9%[38.3 µM],-29.2%
Cc1ccc(C(=O)Nc2onc(C)c2C#N)cc1,-4.0%,3.7,15.6,25.1µM*,-2.0%,1.7%
CCCCNC(=O)NC1(C(F)(F)F)Oc2ccccc2O1,-5.8%,-9.1,-11.6,0.2%,23.3%[38.3 µM],-3.7%
SMILES,HPGD block,IMPase inh,PNC assembly inh,ALDH1A1 block,IMPase Li inh,ALOX12 inhib
COc1ccc2[nH]cc(CCNc3cc(-c4cccc(C#N)c4)ncn3)c2c1,.,.,.,?,4.4%,.
CCOC(=O)NC1(NCc2ccccc2)Oc2ccccc2O1,-9.0%,7.4,13.0,22.4µM*,-7.4%,3.9%
O=C1CC(N2CCN(Cc3ccc4c(c3)OCO4)CC2)C(=O)N1c1cccc(Cl)c1 (stereo unspecified),-5.0%,15.7,-6.0,?,36.1%[38.3 µM],0.7%
Cc1ccc(C(=O)NC(=S)Nc2ccccc2C(F)(F)F)cc1C,-21.4%,-3.0,72.4,4.47µM*,17.0%[38.3 µM],22.4µM*
Cc1cc(C)c(NC(=O)CSc2nc3ccccc3nc2N2CCCCC2)c(C)c1,.,-3.0,.,.,.,.
CCCCCCC(=O)Nc1cc2c(C)cc(=O)oc2cc1C,-17.2%,9.8,-119.2*,5.01µM*,-11.5%,5.0%
CCCCCCCCCCCCCCCC(=O)C(F)(F)F,0.2%,-4.9,.,-2.4%,9.9%,2.6%
Cn1c(=O)c2c(nc(N3CCCCCC3)n2CCSc2nc3ccccc3o2)n(C)c1=O,-8.5%,7.2,?,4.47µM*,9.8%[38.3 µM],1.9%
Cc1ccc(C(=O)CSc2nnnn2-c2ccccc2)o1,.,.,.,3.55µM*,7.2%,.
CNc1nc(-c2ccc3c(c2)CCN3C(=O)c2ccccc2F)cs1,.,.,.,25.1µM*,16.2%,.
COc1cccc(N2CCN(c3ncnc4c3[nH]c3ccccc34)CC2C)c1 (stereo unspecified),-24.2%,6.9,?,35.5µM*,9.6%,-9.9%
CC(=O)Nc1ccc(S(=O)(=O)N(CC(=O)O)Cc2ccccc2)cc1,0.3%,11.0,8.3,0.6%,-5.4%[38.3 µM],-5.9%
COC(=O)[C@@H](O)CC[C@@H](C)Cc1c(OC)c(OC)c(C)c(OC)c1OC,-6.2%,.,.,11.9%,-1.6%,.
CC1(C)Cc2c(c(N3CCCC3)[nH]c(=S)c2C#N)CO1,-16.6%,-2.1,20.4,?,9.2%[38.3 µM],-2.2%
O=C1c2ccccc2C(=O)N1Cc1ccco1,-5.9%,-3.5,2.1,-15.9%,5.2%[38.3 µM],-5.9%
COC(=O)c1ccc(N2C(=O)CC(N3CCOCC3)C2=O)cc1 (stereo unspecified),-7.0%,-10.8,?,28.2µM*,-24.9%[38.3 µM],-0.9%
CC(C)(C)NS(=O)(=O)c1ccc(CCC(=O)Nc2ccc3c(c2)OCO3)cc1,-5.7%,4.5,-21.2,0.178µM*,20.6%[38.3 µM],3.2%
COc1ccc(Br)c(C(=O)Nc2cc3c(cc2N2CCCCC2)n(C)c(=O)c(=O)n3C)c1,.,0.7,.,.,.,.
COC(=O)C1=C(C)N(CCc2c[nH]c3ccccc23)C(=O)/C1=C\N(C)C,.,.,.,12.6µM*,-0.1%,.
CC(=O)Nc1ccc(S(=O)(=O)N(C)CC(=O)OCC(=O)N2CCc3ccccc32)cc1,-11.5%,0.7,-3.3,8.91µM*,11.3%[38.3 µM],3.5%
O=C(CNc1ccc2c(c1)OCO2)N/N=C\c1cn(Cc2ccc(F)cc2)c2ccccc12,-18.5%,.,-16.0,2µM*,13.7%,-0.2%
COc1cccc(Cn2c(=O)c(-c3cccc(C#N)c3)nc3cnc(N4CCOCC4)nc32)c1,.,.,.,?,-0.8%,.
Cc1cccc(NC(=O)C2CCN(S(=O)(=O)c3ccc(F)cc3)CC2)c1C,.,-7.7,.,.,.,.
Cc1cc(C)nc(SCc2nnc(SCC#N)n2-c2cccc(Cl)c2)n1,15.8µM*,9.3,-7.7,9.4%,-5.0%[38.3 µM],-1.4%
COCCn1c(=O)c(C)nc2cnc(N3CCOCC3)nc21,.,.,.,?,9.6%,.
C=CCc1cc(/C=C2/NC(=S)NC2=O)cc(OC)c1O,25.1µM*,11.9,11.9,11.2%,10.5%[38.3 µM],-8.9%

# From PubChem
